The text below walks through data of PubChem BioAssay (NCI).

About 83,000 compounds went through this panel and 20% of them were active in at least one assay; those are over-represented in the sample as a whole.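 Cell lines were cultured in 96-well plates, exposed to a single compound concentration, and assessed for percent growth 48 hours later.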 A number with no mark means an inactive call. Calls of active or inactive are those of the source. Rule for the calls: active = growth percent below 10; inactive = the rest.

The test system of this assay is HL-60(TB) leukemia. The assay can be described thus: NCI-60 one-dose screen, 48 h (100 = growth as untreated, 0 = no growth, -100 = all killed). Particulars: 10 µM unless noted.
Consider `CCn1cc(-c2ccnc3[nH]c(-c4cccc(CN(C)C)c4)cc23)c(-c2ccc(NC(=O)N(C)C)cc2)n1`, for which the growth is -40.6% (active).
With `CO/C(=C1/NC(=O)C(Cc2ccc(O)c(Br)c2)N(C)C(=O)C(C)NC(=O)CCC/C=C(\C)CCC(C)OC1=O)c1ccccc1` (stereo not given) the figure was -58.6% (active).
As for `CCCn1nc(C(=O)N(C)Cc2ccccc2)c2c1CCC(N1CCc3ccccc31)C2` (stereo not given), the figure is 98%; as for `CCOC(=O)c1c(O)cc(-c2ccccc2)cc1-c1sc(N(C)Cc2ccccc2)nc1Cl`, 100%; as for `Nc1n[nH]c2ccc([C@@H]3Nc4ccc5[nH]ncc5c4[C@H]4C5C=CC(C5)[C@@H]34)cc12` (stereo not given in full), -24.9% (active).
With `C=C[C@H]1CCC/C=C/[C@@H]2C[C@H](O)C[C@H]2[C@H](O)/C=C/C(=O)O1` the figure was -0.65% (active); with `O=S(=O)(NCCNc1nccc(-c2c(-c3cccc(O)c3)nc3occn23)n1)c1ccc(Br)cc1`, 18%; with `CCCCCN1C=C/C(=C\C(=O)n2ccc3ccccc32)c2ccccc21`, 103%.
`Cc1ccc(/C(=N\N=C(N)N)c2ccccc2)cc1`: the growth is -41.6% (active).
For `Cc1cc2ccccc2cn1`, the growth is 91.6%.
With `Cn1ccc(=Nc2ccc(NC(=O)c3ccc(N=c4ccn(C)c5ccc([N+](=O)[O-])cc45)cc3)cc2)cc1` the figure was 76.7%; with `C#CCNC(=O)[C@H](Cc1ccccc1)NC(=O)[C@]12CC[C@@H](C(=C)C)[C@@H]1[C@H]1CC[C@@H]3[C@@]4(C)CCC(=O)C(C)(C)[C@@H]4CC[C@@]3(C)[C@]1(C)CC2`, 33%; with `COCCn1cc(-c2nc(-c3cc4cccnc4n3C)cs2)c2ccccc21`, 42.2%.
For `COc1cc2nc3cc([N+](=O)[O-])ccc3c(Cl)c2cc1OC`, the growth is 109%.
With `CC/C(=C(/c1ccc(Cl)cc1)c1ccc(OCCN2CCCCC2)cc1)c1ccc(OC)cc1` the figure was 24%; with `CCOC(=O)c1sc(N)nc1-c1ccccc1`, 98.3%.
With `COC(=O)[C@]12CC[C@@H](C)[C@H](C)[C@@H]1C1=CC[C@@H]3[C@@]4(C)C[C@@H](OC(C)=O)[C@H](O)[C@@](C)(CO)[C@@H]4[C@H](O)C[C@@]3(C)[C@]1(C)CC2` the figure was -56.6% (active); with `O=C(Nc1ccc2c(c1)OCO2)C(=O)c1c[nH]c2cc(F)ccc12`, 53.5%.
As for `COc1ccc(Cl)cc1Nc1nc(C(F)(F)F)ccc1C(=O)N/N=C/c1ccc(Cl)cc1`, the figure is 9.34% (active).
Regarding `COc1ccc2c(c1)c(-c1nn3cc(-c4cccs4)nc3s1)cn2C`, the growth is 82.7%.
With `Cc1cccc2c3c(sc12)C(c1ccc(F)cc1)C(C#N)=C(N)O3` (stereo not given) the figure was -21.8% (active).
As for `COc1ccccc1Nc1nc(-c2cc3cccc(C(F)(F)F)c3oc2=O)cs1`, the figure is -5.62% (active).
Consider `O=C(O)c1cn(C2CC2)c2cc(N3CCN(Cc4nnc(Nc5ccccc5)o4)CC3)c(F)cc2c1=O`, for which the growth is 91.4%.
As for `COC(=O)c1c2c(c(C)[n+]([O-])c1C)C(=O)C=CC2=O`, the figure is -7.95% (active); as for `O=c1c2sc3ncc(Cl)cc3c2nnn1-c1cccc(Cl)c1`, 91.8%.
With `CCCCC1COc2cccc3c2N1C=C/C3=C\C(=O)n1ccc2ccccc21` (stereo not given) the figure was 58%; with `COc1ccc(-c2[nH]c3ccccc3c2/C=C(\C#N)S(=O)(=O)c2ccccc2)cc1`, -28.4% (active).
As for `c1cn2cc(-c3ccc4cn[nH]c4c3)nc(Nc3ccc(N4CCOCC4)cc3)c2n1`, the figure is 71.1%; as for `OC(c1cc2ccc(C(F)(F)F)cc2c2cc(C(F)(F)F)ccc12)C1CCCCN1` (stereo not given), -72.8% (active).
Consider `C=CCNc1ccc2c3c(cccc13)C(=O)N(N1C(=O)c3cccc4cccc(c34)C1=O)C2=O`, for which the growth is 102%.
As for `CCOC(=O)C(C)(c1ccccc1)c1ccccc1`, the figure is 104%; as for `C[C@]12CCc3nc(Nc4cccc(O)c4)sc3C1=CC[C@@H]1[C@@H]2CC[C@]2(C)/C(=N\NC(N)=S)CC[C@@H]12`, 10.9%; as for `CC(C)(C)[Si](C)(C)OC1[C@@H](CNC(=O)NC(=O)NC(N)=O)O[C@@H](n2cnc3c(NC(=O)Nc4ccccc4)ncnc32)[C@H]1O[Si](C)(C)C(C)(C)C` (stereo not given in full), 86.3%.
With `CCCC1(c2ccccc2)NC(=O)NC1=O` (stereo not given) the figure was 144%.
As for `O=C(O)C1(Cc2cccc(Nc3nccs3)n2)CCC(Oc2cccc(Cl)c2F)CC1` (stereo not given), the figure is 50.7%; as for `N=C(N)c1ccc(-c2ccc(-c3ccc(Cl)cc3Cl)o2)cc1`, -60.8% (active).
In the case of `COc1ccc(/C=C/C(c2cc(OC)c(OC)c(OC)c2)n2cncn2)cc1` (stereo not given), the growth was -17.9% (active).
With `COc1ccc(/C=C2\NC(=O)NC2=O)cc1O` the figure was 102%.
In the case of `COc1ccc(-c2[nH]ncc2-c2cc(OC)c(OC)c(OC)c2)cc1`, the growth was -35.5% (active).
As for `Cc1[nH]c(C(=O)Nc2ccc(C(=O)N3CCNCC3)cc2OC(C)C)c(Cl)c1Cl`, the figure is 57.4%.
